Structures are written as SMILES. This is part of a sample that, as a whole, favours compounds with a hit. Of some 83,000 tested, about 20% had one in any assay.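 In brief: 96-well plates, 48 h treatment, single concentration, percent growth endpoint.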 Unmarked numbers belong to inactive results. Activity calls are given as the source filed them. How the source made its calls: active means growth percent below 10; inactive means the rest.

This experiment concerns RPMI-8226 leukemia. The experiment is described as follows: NCI-60 one-dose screen, 48 h (100 = growth as untreated, 0 = no growth, -100 = all killed). The note with it: 10 µM.
With `CC(=O)Nc1nc(-c2ccc(N3CCN(C)CC3)c(NS(=O)(=O)c3cccc4c(N(C)C)cccc34)c2)cs1`, the growth was 6.29% (active).

With `CN1CCN(Cc2ccc(C(=O)Nc3cccc(Nc4ccc5cc(O)ccc5n4)c3)cc2C(F)(F)F)CC1`, the growth was -51.3% (active).

As to `O=C(c1ccc(O)cc1)C1[C@H](c2ccccc2Br)[C@@H](c2ccccc2)NC12C(=O)Nc1ccc(Br)cc12` (stereo not given in full), the growth is 24.6%.

As to `Brc1ccc(/C=N/Nc2ncnc3sc4c(c23)CCN(Cc2ccccc2)C4)cc1`, the growth is 48.5%.

Regarding `O=C(c1ccc(O)cc1)C1[C@H](c2ccc(Br)cc2)[C@@H](c2ccccc2)NC12C(=O)Nc1ccccc12` (stereo not given in full), the growth was 23%.

Regarding `O=c1[nH][nH]c(Nc2ccccc2)c1N=Nc1ccc(F)cc1`, the growth was 112%.

Turning to `Cc1ccc(-c2nc3ccc(C(=O)N=Nc4c(O)[nH]c5ccc(Cl)cc45)cc3[nH]2)cc1`, the growth was 32.6%.

As for `COc1ccc(C(=O)Nc2ccc(-c3ccc4c(c3)NC(=O)/C4=C\c3ccc[nH]3)cc2)cc1`, the growth was 65.5%.

On to `CNCc1cccc2c1OCCCCCC[C@@](C)(O)CC1(CC1)S(=O)(=O)c1ccc(cc1)-c1cnc(N)c(n1)C(=O)N2`, for which the growth is -31.3% (active).

As for `COc1cccc2nc(Nc3ccc(F)c(NC(=O)c4ccc(CN5CCN(C)CC5)c(C(F)(F)F)c4)c3)ccc12`, the growth was -43.9% (active).

Turning to `CCOC(=O)C1NN(c2ccc(S(N)(=O)=O)cc2)c2nc3nc(-c4cccs4)cc(-c4cccs4)c3c(=O)n21` (stereo not given), the growth is 77.9%.

As to `O=C1Nc2cc(Cl)ccc2/C1=C/c1cccc(OCc2ccc(Br)cc2F)c1`, the growth is -20.1% (active).

For the compound `O=C(c1ccc(Cl)cc1)C1[C@H](c2ccccc2Br)[C@@H](c2ccccc2)NC12C(=O)Nc1ccc(Br)cc12` (stereo not given in full), the growth was 7% (active).

As for `O=c1[nH]n(C(=S)N/N=C/c2ccc(F)cc2)c(=O)c2ccccc12`, the growth is -22.5% (active).

For the compound `CC1(C)CC[C@]2(C(=O)O)CC[C@]3(C)C(=CC[C@@H]4[C@@]5(C)C/C(=C/c6ccncc6)[C@H](O)C(C)(C)[C@@H]5CC[C@]43C)[C@@H]2C1`, the growth is 19%.

Regarding `CC1(C)CC[C@]23CC[C@]4(C)[C@H](CC[C@@H]5[C@@]6(C)CC[C@H](N)C(C)(C)[C@@H]6CC[C@]54C)[C@H]2[C@H]1OC3=O`, the growth is -31.4% (active).

As to `C#CCNC(=O)[C@]12CCC(C)(C)C[C@H]1C1=CC[C@@H]3[C@@](C)(CCC#N)[C@H](C(=C)C)CC[C@@]3(C)[C@]1(C)CC2`, the growth is 22.2%.

In the case of `COC1CC(Cn2cc(COc3ccc4ccc(=O)oc4c3)nn2)C(OCc2ccccc2)C(OCc2ccccc2)C1OCc1ccccc1` (stereo not given), the growth was 77.7%.

Take `Cc1cccc2cc(-c3cc(-c4ccccc4)nc(=O)[nH]3)c(Cl)nc12`: the growth was 17.8%.

As for `Cc1ccc(CSc2nc(-c3ccc(F)cc3)c(C#N)c(=O)[nH]2)cc1`, the growth was 91.5%.

Consider `O=C1Nc2cc(-c3ccc(NC(=O)c4cccc([N+](=O)[O-])c4)cc3)ccc2/C1=C/c1ccc[nH]1`, for which the growth is 82.9%.

Take `C=C(C)[C@@H]1CC[C@]2(COP(=O)(OCC)OCC)CC[C@]3(C)[C@H](CC[C@@H]4[C@@](C)(CCCN)[C@H](C(=C)C)CC[C@]43C)[C@@H]12`: the growth is -34.4% (active).

`O=C(CS(=O)(=O)c1oc(-c2ccc(Cl)cc2)nc1S(=O)(=O)c1ccc(Cl)cc1)N1CCOCC1`: the growth was -9.59% (active).

For `CN1CCN(c2ccc(Nc3nc(NCCCNC(=O)c4ccc(Cl)cc4)c4sccc4n3)cc2)CC1`, the growth was 48.5%.

Consider `CN1CCN(c2ccc(Nc3nc(NCCNC(=O)c4ccc(C(F)(F)F)cc4)c4sccc4n3)cc2)CC1`, for which the growth is -40.1% (active).

On to `O=C(NCCCCC(c1ccc(F)cc1)c1ccc(F)cc1)NCCCc1cccnc1`, for which the growth was -42.1% (active).

Consider `O=C(c1ccc(Cl)cc1)C1[C@H](c2ccc(Br)cc2)[C@@H](c2ccccc2)NC12C(=O)Nc1ccc(Br)cc12` (stereo not given in full), for which the growth is -6.16% (active).

As for `COc1ccc2[nH]c(O)c(N=NC(=O)COc3ccc(NC(=O)Nc4ccc(Cl)cc4)cc3)c2c1`, the growth was 32.1%.

Consider `CONC[C@]1(C)C=C2C(=O)[C@](C)(O)C3(CC3)C(C)=C2[C@H]1O`, for which the growth was 54.3%.

On to `COC[C@@H](CC(C)C)N=C1NC(=O)/C(=C/c2ccc3ncoc3c2)N1`, for which the growth is 0.955% (active).

With `O=C(c1ccc(Cl)cc1)C1[C@H](c2ccccc2Br)[C@@H](c2ccccc2)NC12C(=O)Nc1ccccc12` (stereo not given in full), the growth is 12.3%.

For the compound `Cc1ccc(NCC(=O)Nn2c(COc3ccccc3)nc3ccccc3c2=O)cc1`, the growth was 85.9%.

Consider `CO[C@@H]1CSSC1Cn1nc(-c2ccc(Oc3ccccc3)cc2)c2c(N)ncnc21` (stereo not given in full), for which the growth is 34.6%.

`COc1cc(Cn2c(C(F)(F)F)cc3c(Cl)ncnc32)ccn1`: the growth was 6.17% (active).

Turning to `COc1ccc(/C(C)=N/N=C2C(=O)N(C)c3ccc(Br)cc32)cc1S(N)(=O)=O`, the growth is 79.3%.

Take `N#Cc1c(-c2ccc(F)cc2)nc(SCc2ccc(F)cc2)nc1N1CCOCC1`: the growth was 92.7%.

Take `S=c1nc(-c2ccccc2)cc(-c2cc3ccccc3nc2Cl)[nH]1`: the growth was 76.3%.

Take `C=C(C)[C@@H]1CC[C@]2(C(=O)OC)CC[C@]3(C)[C@H](CC[C@@H]4[C@@]5(C)CC[C@H](N)C(C)(C)[C@@H]5CC[C@]43C)[C@@H]12`: the growth was -30.7% (active).

`O=C(c1ccc(O)cc1)C1[C@H](c2ccccc2Br)[C@@H](c2ccccc2)NC12C(=O)Nc1ccc(Cl)cc12` (stereo not given in full): the growth is 4.84% (active).

Turning to `CC[C@@]1(O)C(=O)OCc2c1cc1n(c2=O)Cc2c-1nc1cc(F)c(C)c3c1c2[C@@H](N)CC3`, the growth was -3.74% (active).

The record behind these values is PubChem BioAssay (NCI).
